# Results published in ChEMBL document CHEMBL3988442, “University of Dundee, Small-Polar-MMV Screening Library” (2021).
# Screen size: about 48,000 compounds; about 13,000 (27%) showed an effect of 50% or more. This is one part of the list.
# Test system: Wolbachia pipientis
# Assay: Anti-Wolbachia Cell-Based Screen
# Type: functional
# Parameters: scale not given: in the data most compounds retested in dose-response had high values
# Details: 5 µM
row,SMILES,Percent Effect [%]
1,Cc1noc(C2(C)CCN(C(=O)C(C)C)CC2)n1,126.4
2,CC(C)c1ncncc1C(=O)N1CCCN(Cc2cccs2)CC1,14.44
3,c1nc2c(c(NC3COC4(CCCC4)C3)n1)CCNCC2 (stereo unspecified),100.1
4,Cc1[nH]c2c(F)cccc2c1CC(=O)N1CCCC(N)CC1 (stereo unspecified),-2.417
5,CCOCCCn1c(NC(=O)c2ccnc(C)n2)nc2ccccc21,73.67
6,COc1ccc2[nH]nc(CN3CCC(C(=O)N4CCCCC4)CC3)c2c1,-39.46
7,CN1Cc2ccccc2CC2(CCN(CCO)CC2)C1=O.O=C(O)C(F)(F)F,115.9
8,O=C(Nc1cc(C(F)(F)F)c[nH]c1=O)C1CCCNC1 (stereo unspecified),107.9
9,CCCn1cc(C(=O)NCc2nnc(-c3ccc(C)nc3)o2)c(C)n1,141.9
10,CCS(=O)(=O)N1CC[C@H]2C(=O)N(Cc3cccnc3)CCO[C@H]2C1.O=C(O)C(F)(F)F,-12.91
11,C[C@@H]1CN(C(=O)c2cn(CCN3CCCCC3)nn2)C[C@H](C)O1,-14.27
12,CCN(CC)CC1CCN(Cc2ccn(C)c(=O)c2)CC1,118.1
13,Cn1nnc2c1C(COCc1ccccn1)CN(C(=O)c1ccsc1)C2.O=C(O)C(F)(F)F (stereo unspecified),-2.517
14,CSc1nnc(CC2CCN(C(=O)Cc3ccncc3)CC2)n1C,-0.6807
15,CC(C)C(=O)N1CCC(Cc2nccnc2Nc2ccccn2)CC1,100.8
16,CN1CCC(NC(=O)Nc2ccc(Br)c(F)c2)C1=O (stereo unspecified),3.385
17,Cc1cccc(CN2CCCC3(CCN(CC4CCCO4)CC3)C2)n1.O=C(O)C(F)(F)F.O=C(O)C(F)(F)F (stereo unspecified),92.13
18,COc1cc(CNC(=O)Nc2nnc(C(C)C)s2)ccn1,139
19,CCc1nccn1CCC(=O)N1CC[C@@H](c2ccc(F)cc2)[C@H](O)C1,-13.2
20,CC(C)CC1COCCN1C(=O)Cc1cccs1 (stereo unspecified),-4.501
21,Cc1nnc(SCC(=O)NCC(c2ccccc2Cl)N(C)C)s1 (stereo unspecified),-0.8898
22,CCC(=O)NCCc1cc(N2CCN(C(C)=O)CC2)nc(C2CC2)n1,-11.66

row,SMILES,Percent Effect [%]
1,COCC1CN(Cc2ccncc2)Cc2nn(CC3CC3)cc21.O=C(O)C(F)(F)F.O=C(O)C(F)(F)F (stereo unspecified),-9.02
2,CCn1ccnc1CN1CCCN(C(=O)c2cncnc2C)CC1,-6.711
3,COc1cc(N2CCC3(CC2)CNC(=O)CO3)ncn1,115.6
4,CCCN1CCCC1c1nc(Cc2ccc(F)cc2)no1 (stereo unspecified),-11.63
5,CC(C)n1ccnc1CN1CCCN(C(=O)c2cccnc2O)CC1,3.954
6,Cc1cccc2c1nc1n2[C@@H](CNC2CCCCC2)COC1,-2.586
7,c1ccc2c(Cc3nnc([C@H]4CCN(C5CCCCC5)C4)o3)c[nH]c2c1,3.447
8,CSc1ccc(NCc2csc(C)n2)cc1F,74.08
9,CC(=O)N(Cc1ncc(C)o1)C1CCN(Cc2ccncc2Cl)C1 (stereo unspecified),-1.852
10,COc1ccc(-n2cnnc2CC2CCNCC2)cc1,-7.776
11,Cc1nc2sccn2c1C(=O)N1CCc2[nH]cnc2C1,-1.15
12,CCN1CCCC1Cn1ccc2c(OC)c(OC)ccc2c1=O (stereo unspecified),-2.049
13,CNC(=O)N1CCC2(CC1)CNc1ccc(F)cc12.Cl,2.564
14,Cc1nccc(CNC(=O)CCc2c(C)nc3cc(O)nn3c2C)n1,98.09
15,Cc1noc(C(C)Nc2ccc3oc(C(C)C)nc3c2)n1 (stereo unspecified),8.094
16,CN(C(=O)c1ccc(Cl)cn1)c1ccccc1S(C)(=O)=O,-14.63
17,Cc1ccc2c(c1)c(CNC(=O)C1CC(=O)N(CCN(C)C)C1)nn2C (stereo unspecified),14.04
18,Cn1cc(Cl)cc1C(=O)N1CCCN(Cc2cccs2)CC1,6.765
19,Cc1cccc(CN2C(=O)CCC23CCN(C(=O)N2CCCC2)CC3)n1.O=C(O)C(F)(F)F,96.5
20,CN(C)c1nc(N)nc(CN2CCC(c3ccccc3)CC2)n1,-7.992
21,COC(=O)c1ccc(N2CCN(CCC#N)C(C)C2)cc1 (stereo unspecified),9.254
22,O=C(NCC1COCc2c(-c3cccnc3)nnn2C1)c1cccs1.O=C(O)C(F)(F)F (stereo unspecified),-12.79

row,SMILES,Percent Effect [%]
1,CC(NC(=O)C1(NC(=O)c2ccc3[nH]ncc3c2)CCCC1)C1CC1 (stereo unspecified),-1.4
2,CN1C(=O)CC[C@@H]2[C@H]1CCN2S(=O)(=O)c1cccs1,-22.4
3,Cc1nn(C)c(C)c1CN(C(=O)c1cc(Cl)c[nH]c1=O)C(C)C,-11.33
4,CCCNC(=O)N1CCc2ccc(S(=O)(=O)N3CCCC3)cc2C1,-4.985
5,O=C(c1cccnc1O)N1CCCC2(C=Cc3ccccc3O2)CC1 (stereo unspecified),2.5
6,Cc1csc(C2(NC(=O)NCCN3CCOCC3)CCC2)n1,-15.32
7,Cc1nnc([C@]23COC[C@H]2CN(Cc2nccs2)C3)o1.O=C(O)C(F)(F)F,-6.391
8,CCc1nnc(SCC(=O)N2CCc3[nH]nc(C4CCC4)c3C2)o1,38.87
9,CC(NC(=O)NC1CCN(Cc2ccccc2)CC1)c1nncn1C (stereo unspecified),-0.6608
10,CN1CCC(n2nc(CC3CC3)nc2-c2ccc(F)cc2Cl)CC1,106.3
11,Cc1cccc(C2(O)CCN(C(=O)c3ccc(N(C)C)cc3)CC2)c1C,-4.914
12,CC(C)Nc1cccc(C(=O)NCC(O)c2ccc(F)cc2F)c1 (stereo unspecified),1.201
13,COc1ccccc1CN(Cc1cccc(C)c1)C(=O)[C@@H](N)CC(=O)O,3.134
14,CN1C[C@H]2CN(Cc3cccc(OC(F)(F)F)c3)CCN2C1=O,-0.9762
15,Cn1cnc(S(=O)(=O)N2CCN(Cc3ccco3)CC2)c1Cl,-3.277
16,COCCC1(C(=O)O)CCCN(CCOCc2ccccc2)C1 (stereo unspecified),2.553
17,Cc1cncnc1C1CCN(CCO)CC1,125.7
18,Cc1nc(CN(C)C2CCN(CC3CCOCC3)C2)no1 (stereo unspecified),108.1
19,COc1ccc(Cl)cc1C(C(=O)O)N(C)Cc1ccon1 (stereo unspecified),-2.698
20,COCc1noc(-c2ccc(N(C)Cc3nccs3)nc2)n1,22.14
21,Cc1nc(CCCN2CCOCC2)n(Cc2ccc(F)cc2)n1,-6.384
22,CC(C)c1nncn1CCNC(=O)c1ccc(Cl)cc1O,126.8

row,SMILES,Percent Effect [%]
1,Cc1cccc(Nc2cc(C)nc(C3CCCCN3CC(N)=O)n2)n1 (stereo unspecified),123.2
2,O=C(Nc1ccccn1)N(CCO)Cc1ccsc1,-7.906
3,CCc1nn(C)c(CC)c1CNC(=O)Nc1cccc2c1CCN2C,-5.732
4,O[C@H]1[C@H](n2cc(-c3ccccc3)nn2)c2ccccc2C12CCNCC2,-3.237
5,CC(C)Cc1noc(CN(C)C2CCS(=O)(=O)C2)n1 (stereo unspecified),-20.93
6,N#CCCn1nc(C(F)(F)F)c2c1CCCC2,118.8
7,CC(C)n1cc(C(=O)NCCc2cn3ccsc3n2)cn1,-2.025
8,Cc1cnn(CCNCCCOc2ccc(C#N)cc2)c1,4.876
9,CCC[C@@H](NC(N)=O)C(=O)N1CCc2c(Cl)cccc2C1,5.459
10,Cc1cn(CC(=O)NC2CCN(C(C)C)CC2)c2ccccc12,-15.19
11,CC(C)(C)NC(=O)NCc1cnn2ccccc12,-7.455
12,O=C(CN1CC(n2cccn2)C1)NCCCc1ccccc1,-6.652
13,Cn1ncc(N2CCOC(CCNC(=O)NC(C)(C)C)C2)cc1=O (stereo unspecified),101.8
14,CCc1nc(CN2CCCN(C(=O)COC)CC2)cs1,6.894
15,CCn1cc(NC(=O)C2CCN(CC(=O)NCC(C)C)CC2)cn1,118.6
16,CN(Cc1cnn(C)c1)C(=O)NC1CCN(Cc2ccccn2)CC1,-4.519
17,CCn1c(SCC(N)=O)nnc1-c1csc2c1CCCC2,115.1
18,COc1cc(CNC(=O)Nc2nnc(C3CC3)s2)ccc1O,-2.048
19,CCn1ncc2c1CCCC2NCc1cc(Cl)c(OC)c(OC)c1 (stereo unspecified),-1.567
20,CN(C)CCOCc1nnc2n1CCN(Cc1ccsc1)C2.O=C(O)C(F)(F)F.O=C(O)C(F)(F)F,-13.86
21,Cc1nc(C)n(CC2CCCN(CCC(=O)N3CCOCC3)C2)n1 (stereo unspecified),132.9
22,COc1ccc2c(c1)OCC(Cc1cnccc1N)C2 (stereo unspecified),13.35

row,SMILES,Percent Effect [%]
1,COc1nc(N2CCC(CC(N)=O)CC2)ncc1Br,4.929
2,CN(Cc1ccco1)C1CCC12CCN(C(=O)c1ccco1)CC2.O=C(O)C(F)(F)F (stereo unspecified),-7.154
3,COc1ccc(Cl)cc1-c1cc(NC(=O)C2COCCO2)[nH]n1 (stereo unspecified),-1.485
4,Cc1nn(C)c(Oc2ccccc2)c1CNC1CCOc2ccccc21 (stereo unspecified),17.34
5,COc1ccc(C(O)CNC(=O)Nc2cc(C)nn2C)cc1 (stereo unspecified),-16.1
6,COCCN(C)C[C@@H]1CN(C(=O)c2ccc(=O)n(C)c2)C[C@@H]1CO,59.39
7,O=C(O)[C@H]1CCCN1CCOc1cccc(Cl)c1,-3.257
8,NC(=O)[C@@H]1Cc2ccccc2CN1S(=O)(=O)N1CCCCC1,78.36
9,COc1ccc(C(C(=O)O)N(C)Cc2c(C)nn(C)c2C)c(C)c1 (stereo unspecified),108.6
10,CCC(NC(=O)C1CCN(S(C)(=O)=O)CC1)c1ccc(OC)c(OC)c1 (stereo unspecified),-10.24
11,Cc1c(Br)cccc1C(=O)NCc1cnn(C)c1,-14.4
12,CC1CCN(C(=O)CSCCN2CCOCC2)CC1,94.74
13,O=C(C1CCCO1)N1CCc2onc(-c3ccc(Cl)cc3)c2C1 (stereo unspecified),0.5907
14,FC(F)(F)c1ccc(-c2n[nH]c3c2CN(CC2CCOC2)CC3)cc1 (stereo unspecified),2.824
15,COc1ccc2c(C)c(C(=O)NC3CCN(S(C)(=O)=O)CC3)oc2c1,1.038
16,COCC(=O)N1CCCCC1c1nc(CN(C)C(C)=O)cc(N(C)C)n1 (stereo unspecified),103.1
17,COCCOc1ccc(Cl)c(C(=O)N2CCN(CCO)CC2)n1,97.38
18,Cc1cc(C)nc(N2CCC(c3ccnc(N(C)C)n3)CC2)n1,86.89
